Assay [1] is described as follows: ATG_Hpa5_TRANS: Attagene TRANS-FACTORIAL HepG2 Assay for human GAL4-Hpa5 Hepatocyte Transcription Factor Basal Promoter (AID 2282975; active = hit-call score of the fitted dose curve at least 0.9, where 1 is the maximum;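 also: hits are increases in reporter mRNA over DMSO baseline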). The following applies: HepG2 Attagene GAL4-Hpa5 transcription reporter. A digest of the protocol:
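Basal-promoter GAL4 background control within the HepG2 trans-factorial panel of transiently transfected reporter units. Reporter mRNA is measured 24 h after dosing by RT-PCR and capillary electrophoresis, fitted for gain of signal versus DMSO.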

Assay [2] concerns the target Glucocorticoid receptor (Homo sapiens) (UniProt P04150). The assay can be described thus: ATG_GR_TRANS: Attagene TRANS-FACTORIAL HepG2 Assay for human Glucocorticoid Receptor (GR) (AID 2282978; active = hit-call score of the fitted dose curve at least 0.9, where 1 is the maximum;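 also: activators score as hits since higher reporter transcript over DMSO is fitted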). The following applies: HepG2 Attagene TRANS GR reporter, mRNA transcription. A digest of the protocol:
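Transiently transfected HepG2 cells express chimeric NR-GAL4 proteins acting on GAL4-UAS reporter units. Compounds are applied for 24 h. mRNA induction over DMSO is measured by capillary electrophoresis.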

In assay [3] the target is Oxysterols receptor LXR-alpha (Homo sapiens) (UniProt Q13133). The experiment in a line: ATG_LXRa_TRANS: Attagene TRANS-FACTORIAL HepG2 Assay for human Liver X Receptor alpha (LXRa) (AID 2282980; active = hit-call score of the fitted dose curve at least 0.9, where 1 is the maximum). The following applies: HepG2 Attagene TRANS reporter, LXRa transactivation. In a few lines:
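HepG2 cells transiently transfected with GAL4-UAS reporter units for chimeric NR-Gal4 proteins, exposed to chemicals for 24 h. Reporter mRNA quantified by RT-PCR and capillary electrophoresis; gain of signal fitted relative to DMSO.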

Assay [4] concerns the target Oxysterols receptor LXR-beta (Homo sapiens) (UniProt P55055). The experiment in a line: ATG_LXRb_TRANS: Attagene TRANS-FACTORIAL HepG2 Assay for human Liver X Receptor beta (LXRb) (AID 2282981; active = hit-call score of the fitted dose curve at least 0.9, where 1 is the maximum). The following applies: HepG2 Attagene TRANS GAL4-LXRb reporter, mRNA. In a few lines: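 HepG2 cells transiently transfected with GAL4-UAS reporter units for chimeric NR-Gal4 proteins, dosed for 24 h. Reporter transcripts measured by RT-PCR and capillary electrophoresis; gain-of-signal fitting relative to DMSO.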

The target of assay [5] is Hepatocyte nuclear factor 4-alpha (Homo sapiens) (UniProt P41235). The experiment in a line: ATG_HNF4a_TRANS: Attagene TRANS-FACTORIAL HepG2 Assay for human Hepatocyte Nuclear Factor 4 alpha (HNF4a) (AID 2282982; active = hit-call score of the fitted dose curve at least 0.9, where 1 is the maximum). The following applies: HepG2 HNF4a transactivation reporter, mRNA readout. In a few lines: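 HepG2 cells transiently transfected with HNF4a-Gal4 chimera and GAL4-UAS reporter units, dosed for 24 h. Reporter mRNA measured by RT-PCR, fluorescent primer extension and capillary electrophoresis; gain-of-signal fitted relative to DMSO.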
Sequence of Hepatocyte nuclear factor 4-alpha (Homo sapiens) (P41235 whole entry, looked up, the tested form may be a part): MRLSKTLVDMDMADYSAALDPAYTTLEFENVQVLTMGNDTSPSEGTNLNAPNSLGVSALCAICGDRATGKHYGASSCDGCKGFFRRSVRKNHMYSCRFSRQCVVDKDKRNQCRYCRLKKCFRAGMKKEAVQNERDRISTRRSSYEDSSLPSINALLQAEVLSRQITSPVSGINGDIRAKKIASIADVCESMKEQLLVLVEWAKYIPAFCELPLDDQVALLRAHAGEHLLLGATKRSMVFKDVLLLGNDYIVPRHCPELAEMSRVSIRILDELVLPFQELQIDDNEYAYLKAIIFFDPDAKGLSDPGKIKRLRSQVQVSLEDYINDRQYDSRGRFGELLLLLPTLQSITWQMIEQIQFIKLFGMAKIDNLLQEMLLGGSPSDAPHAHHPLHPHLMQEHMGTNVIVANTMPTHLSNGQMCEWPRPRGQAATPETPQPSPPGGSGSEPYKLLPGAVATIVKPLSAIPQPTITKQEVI

In assay [6] the target is Nuclear receptor subfamily 4 group A member 2 (Homo sapiens) (UniProt P43354). The assay can be described thus: ATG_NURR1_TRANS: Attagene TRANS-FACTORIAL HepG2 Assay for human Nuclear Receptor Related Protein 1 (NURR1) (AID 2282985; active = hit-call score of the fitted dose curve at least 0.9, where 1 is the maximum). The following applies: HepG2 Attagene TRANS reporter, mRNA readout. A digest of the protocol:
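HepG2 cells transiently transfected with NURR1-Gal4 chimera and GAL4-UAS reporter units; after 24 hr compound exposure, reporter mRNA quantified by RT-PCR and capillary electrophoresis; gain of signal fitted against DMSO.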

The target of assay [7] is Transcriptional activator Myb (Homo sapiens) (UniProt P10242). The experiment in a line: ATG_Myb_CIS: Attagene CIS-FACTORIAL HepG2 Assay for human Myeloblastosis (Myb) Proto-Oncogene Transcription Factor (AID 2282986). The following applies: HepG2 Attagene CIS-FACTORIAL Myb reporter transcription; actives raise or lower the signal. In a few lines:
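Using HepG2 liver cells bearing transiently transfected cis-promoter reporter constructs, the assay measures induction or loss of reporter mRNA after 24 hours of dosing. Detection used fluorescently labeled RT-PCR products separated by capillary electrophoresis.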

Assay [8] deals with Nuclear respiratory factor 1 (Homo sapiens) (UniProt Q16656). The experiment in a line: ATG_NRF1_CIS: Attagene CIS-FACTORIAL HepG2 Assay for human Nuclear Respiratory Factor 1 (NRF1) Orphan Gene (AID 2282987). The following applies: HepG2 NRF1 cis-element reporter, Attagene multiplex; actives raise or lower the signal. In a few lines:
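Reporter mRNA induction or loss in HepG2 cells after 24 h dosing; cis-regulated reporter constructs report endogenous transcription-factor activity. Quantified by RT-PCR/capillary electrophoresis fluorescence, DMSO-referenced.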

Assay [9] in a line: ATG_NFI_CIS: Attagene CIS-FACTORIAL HepG2 Assay for human Nuclear Factor I (NFI) (AID 2282989). The following applies: HepG2 cis-regulatory reporter, NFI response element transcription; actives raise or lower the signal. In a few lines: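 Cells: human liver HepG2, transiently transfected with promoter-regulated reporter transcription units. Exposure 24 h. Detection: fluorescent RT-PCR products separated by capillary electrophoresis, normalised to DMSO negative control.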

Assay [10] is described as follows: ATG_NF_kB_CIS: Attagene CIS-FACTORIAL HepG2 Assay for human Nuclear Factor Kappa B (NF-kB) (AID 2282991). The following applies: HepG2 Attagene cis-factorial NF-kB reporter mRNA; actives raise or lower the signal. In a few lines: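 DMSO served as negative control and baseline for bidirectional curve fitting. Transiently transfected HepG2 cells were dosed for 24 h, then reporter transcripts were measured by RT-PCR with capillary electrophoresis detection.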

A short description of assay [11]: ATG_NRF2_ARE_CIS: Attagene CIS-FACTORIAL HepG2 Assay for human Nuclear Factor Erythroid 2 Related Factor 2 (NFR2) response to Antioxidant Response Elements (ARE) (AID 2282992).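 As to AC50: reporter mRNA level measured by RT-PCR and capillary electrophoresis fluorescence.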 The following applies: HepG2 Attagene ARE/NRF2 reporter, transcription factor activity; actives raise or lower the signal. A digest of the protocol: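 HepG2 cells transiently transfected with multiplexed cis-regulated reporter transcription units measure endogenous transcription factor activity. Reporter mRNA at 24 h is quantified by RT-PCR, fluorescent labelling and capillary electrophoresis, with bidirectional fitting relative to DMSO.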

Assay [12] in a line: ATG_Oct_MLP_CIS: Attagene CIS-FACTORIAL HepG2 Assay for human Octamer-Binding Transcription Factor (Oct) (AID 2282993). The following applies: HepG2 Attagene cis-factorial Oct reporter, mRNA; actives raise or lower the signal. In a few lines: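 HepG2, transient MRTU transfection, cis promoter elements; 24 h dosing; RT-PCR/CE fluorescence read-out of reporter mRNA; fit both directions vs DMSO.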

Assay [13] has as its target Cellular tumor antigen p53 (Homo sapiens) (UniProt P04637). The assay can be described thus: ATG_p53_CIS: Attagene CIS-FACTORIAL HepG2 Assay for human p53 Transcription Factor (AID 2282994). The following applies: HepG2 p53 cis-element reporter, Attagene mRNA; actives raise or lower the signal. In a few lines: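 HepG2 cells transiently transfected with multiplexed cis-regulated reporter transcription units read endogenous TF activity. After 24 h compound exposure, reporter mRNA was quantified by RT-PCR, fluorescent labelling, HpaI digestion and capillary electrophoresis; bidirectional fits versus DMSO baseline.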

The nature of assay [14]: BSK_3C_TissueFactor: BioMAP Diversity Plus: 3C Assay for Tissue Factor Biomarker Activity (AID 2282997). The following applies: BioMAP 3C HUVEC, tissue factor biomarker readout; actives raise or lower the signal. In a few lines:
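HUVEC were treated 24 h, then surface tissue factor measured by ELISA and fitted bidirectionally against DMSO. Parallel SRB total-protein staining assessed overt cytotoxicity at the same time point.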

The nature of assay [15]: BSK_3C_uPAR: BioMAP Diversity Plus: 3C Assay for Urokinase-type plasminogen activator receptor (uPAR) Biomarker Activity (AID 2282998). The following applies: BioMAP 3C HUVEC, uPAR biomarker ELISA; actives raise or lower the signal. In a few lines:
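A multiplexed primary-cell system built on human umbilical vein endothelium was used, with chemical present for 24 h before reading. Cell-surface uPAR was detected by ELISA; signal change in either direction counted against DMSO.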

Assay [16] is described as follows: ATG_M_32_TRANS: Attagene TRANS-FACTORIAL HepG2 Assay for M32 Transcription Factor (Internal Marker) (AID 2282984; active = hit-call score of the fitted dose curve at least 0.9, where 1 is the maximum). The following applies: HepG2 Attagene TRANS M32 internal marker reporter. A digest of the protocol:
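HepG2 cells transiently transfected with GAL4-UAS reporter units, dosed for 24 hours. Reporter mRNA quantified by RT-PCR, 6-FAM labelling, HpaI digestion and capillary electrophoresis; internal-marker signal fitted upward relative to DMSO.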

A short description of assay [17]: ATG_M_06_TRANS: Attagene TRANS-FACTORIAL HepG2 Assay for M06 Transcription Factor (Internal Marker) (AID 2282983; active = hit-call score of the fitted dose curve at least 0.9, where 1 is the maximum;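 also: reporter transcript level by RT-PCR then capillary electrophoresis fluorescence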). The following applies: HepG2 Attagene TRANS M06 internal marker reporter. In a few lines:
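HepG2 cells transiently transfected with GAL4-UAS multiple reporter units, dosed 24 h. Reporter RNA reverse-transcribed, PCR-amplified, 6-FAM-labeled, HpaI-digested and quantified by capillary electrophoresis; this internal-marker signal fitted upward relative to DMSO.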

The target of assay [18] is Myc proto-oncogene protein (Homo sapiens) (UniProt P01106). The assay can be described thus: ATG_Myc_CIS: Attagene CIS-FACTORIAL HepG2 Assay for human Myelocytomatosis (Myc) Proto-Oncogene Transcription Factor (AID 2282990). The following applies: HepG2, Attagene cis-reporter transcription factor activity; actives raise or lower the signal. A digest of the protocol:
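Read-out: fluorescent reporter mRNA fragments resolved by capillary electrophoresis after RT-PCR. Human HepG2 liver cells carried transfected cis-element reporter units and were dosed for 24 h. Gain or loss of signal fitted relative to DMSO baseline.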

Assay [19] can be described thus: ATG_GAL4_TRANS: Attagene TRANS-FACTORIAL HepG2 Assay for GAL4 (Internal Marker) (AID 2282976; active = hit-call score of the fitted dose curve at least 0.9, where 1 is the maximum). The following applies: HepG2 Attagene TRANS GAL4 internal marker reporter. In a few lines: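 Background-control readout: GAL4-UAS reporter transcript in transiently transfected HepG2 cells after 24 h compound exposure. Measured by RT-PCR, 6-FAM primer extension, HpaI digest and capillary electrophoresis; gain-of-signal fit versus DMSO.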

The record followed here is PubChem BioAssay (EPA / NIEHS).

Inconclusive results are not listed. Active and inactive are the calls of the source. The calls were made as follows, unless noted: active = hit-call score of the fitted dose curve at least 0.9, where 1 is the maximum; inactive = score below 0.9.

As usually defined, the AC50 is the midpoint of the concentration-response curve, whichever way the signal moves.

Sequence of Transcriptional activator Myb (Homo sapiens) (P10242 whole entry, looked up): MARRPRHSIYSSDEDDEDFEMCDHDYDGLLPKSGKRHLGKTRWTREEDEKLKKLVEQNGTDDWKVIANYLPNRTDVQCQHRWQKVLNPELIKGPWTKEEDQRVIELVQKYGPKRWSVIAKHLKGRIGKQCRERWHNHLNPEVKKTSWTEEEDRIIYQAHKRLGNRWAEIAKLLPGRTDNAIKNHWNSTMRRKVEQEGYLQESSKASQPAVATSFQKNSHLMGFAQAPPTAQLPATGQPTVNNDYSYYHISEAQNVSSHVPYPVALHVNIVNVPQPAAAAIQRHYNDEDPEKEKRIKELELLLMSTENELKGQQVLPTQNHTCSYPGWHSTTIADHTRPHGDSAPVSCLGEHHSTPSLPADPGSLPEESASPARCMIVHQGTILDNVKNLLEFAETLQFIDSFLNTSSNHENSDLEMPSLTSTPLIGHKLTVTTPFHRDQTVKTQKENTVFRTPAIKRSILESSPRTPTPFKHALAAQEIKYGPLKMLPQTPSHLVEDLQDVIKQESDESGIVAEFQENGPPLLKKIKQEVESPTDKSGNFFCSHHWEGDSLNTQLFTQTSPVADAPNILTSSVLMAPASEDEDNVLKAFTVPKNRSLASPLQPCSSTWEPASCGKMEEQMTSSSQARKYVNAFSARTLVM
Sequence of Oxysterols receptor LXR-beta (Homo sapiens) (P55055 whole entry, looked up, the tested form may be a part): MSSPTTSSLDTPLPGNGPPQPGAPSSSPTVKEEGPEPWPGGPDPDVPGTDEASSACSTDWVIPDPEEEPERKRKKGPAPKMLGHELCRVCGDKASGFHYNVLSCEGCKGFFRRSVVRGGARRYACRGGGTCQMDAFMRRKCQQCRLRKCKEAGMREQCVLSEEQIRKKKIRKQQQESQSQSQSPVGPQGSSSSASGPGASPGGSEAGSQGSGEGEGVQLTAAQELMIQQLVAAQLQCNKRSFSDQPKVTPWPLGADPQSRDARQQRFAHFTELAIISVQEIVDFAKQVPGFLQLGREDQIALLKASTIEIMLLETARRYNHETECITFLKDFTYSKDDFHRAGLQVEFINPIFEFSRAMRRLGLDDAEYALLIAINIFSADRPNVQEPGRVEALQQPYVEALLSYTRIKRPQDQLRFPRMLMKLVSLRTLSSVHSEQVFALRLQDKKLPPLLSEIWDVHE
Sequence of Myc proto-oncogene protein (Homo sapiens) (P01106 whole entry, looked up, the tested form may be a part): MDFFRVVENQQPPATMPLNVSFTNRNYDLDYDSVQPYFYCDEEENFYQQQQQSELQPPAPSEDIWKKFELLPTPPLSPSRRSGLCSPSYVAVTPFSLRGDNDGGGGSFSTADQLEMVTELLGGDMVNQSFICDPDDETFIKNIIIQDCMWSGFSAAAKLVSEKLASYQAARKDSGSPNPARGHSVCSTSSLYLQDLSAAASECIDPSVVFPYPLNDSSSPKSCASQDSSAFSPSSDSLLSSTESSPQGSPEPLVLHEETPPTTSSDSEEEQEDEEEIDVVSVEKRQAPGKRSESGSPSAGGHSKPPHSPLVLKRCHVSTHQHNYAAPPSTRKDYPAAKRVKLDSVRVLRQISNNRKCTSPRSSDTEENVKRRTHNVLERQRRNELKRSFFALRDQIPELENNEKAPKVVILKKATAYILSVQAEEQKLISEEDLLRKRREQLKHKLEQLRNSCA
Sequence of Nuclear receptor subfamily 4 group A member 2 (Homo sapiens) (P43354 whole entry, looked up, the tested form may be a part): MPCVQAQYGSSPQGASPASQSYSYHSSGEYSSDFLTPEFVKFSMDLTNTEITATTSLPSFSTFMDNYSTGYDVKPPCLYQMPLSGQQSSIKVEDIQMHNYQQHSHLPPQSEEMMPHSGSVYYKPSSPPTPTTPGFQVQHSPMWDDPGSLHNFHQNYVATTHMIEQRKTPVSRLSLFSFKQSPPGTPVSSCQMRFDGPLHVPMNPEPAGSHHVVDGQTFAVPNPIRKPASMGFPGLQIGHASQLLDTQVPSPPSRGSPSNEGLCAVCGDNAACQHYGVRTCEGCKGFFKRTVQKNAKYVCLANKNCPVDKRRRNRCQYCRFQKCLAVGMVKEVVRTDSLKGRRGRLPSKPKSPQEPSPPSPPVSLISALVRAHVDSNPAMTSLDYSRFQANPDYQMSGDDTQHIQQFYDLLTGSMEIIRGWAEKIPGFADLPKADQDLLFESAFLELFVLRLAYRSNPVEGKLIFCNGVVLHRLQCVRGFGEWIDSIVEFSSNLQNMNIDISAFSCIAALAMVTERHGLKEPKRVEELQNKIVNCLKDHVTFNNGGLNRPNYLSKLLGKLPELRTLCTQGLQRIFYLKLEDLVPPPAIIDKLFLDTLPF
Sequence of Nuclear respiratory factor 1 (Homo sapiens) (Q16656 whole entry, looked up): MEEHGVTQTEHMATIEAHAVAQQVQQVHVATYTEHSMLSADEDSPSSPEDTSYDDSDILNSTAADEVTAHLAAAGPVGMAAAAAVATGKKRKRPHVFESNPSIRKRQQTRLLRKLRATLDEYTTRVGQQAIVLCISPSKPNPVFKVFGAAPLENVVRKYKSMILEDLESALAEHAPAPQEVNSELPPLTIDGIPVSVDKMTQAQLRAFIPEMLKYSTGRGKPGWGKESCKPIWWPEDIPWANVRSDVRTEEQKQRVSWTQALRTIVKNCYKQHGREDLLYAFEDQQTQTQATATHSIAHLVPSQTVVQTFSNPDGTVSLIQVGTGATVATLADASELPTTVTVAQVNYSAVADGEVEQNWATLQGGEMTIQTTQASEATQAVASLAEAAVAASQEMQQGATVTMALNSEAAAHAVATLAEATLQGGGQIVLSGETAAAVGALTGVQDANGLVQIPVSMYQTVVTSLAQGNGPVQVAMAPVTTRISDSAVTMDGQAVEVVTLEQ
Sequence of Glucocorticoid receptor (Homo sapiens) (P04150 whole entry, looked up, the tested form may be a part): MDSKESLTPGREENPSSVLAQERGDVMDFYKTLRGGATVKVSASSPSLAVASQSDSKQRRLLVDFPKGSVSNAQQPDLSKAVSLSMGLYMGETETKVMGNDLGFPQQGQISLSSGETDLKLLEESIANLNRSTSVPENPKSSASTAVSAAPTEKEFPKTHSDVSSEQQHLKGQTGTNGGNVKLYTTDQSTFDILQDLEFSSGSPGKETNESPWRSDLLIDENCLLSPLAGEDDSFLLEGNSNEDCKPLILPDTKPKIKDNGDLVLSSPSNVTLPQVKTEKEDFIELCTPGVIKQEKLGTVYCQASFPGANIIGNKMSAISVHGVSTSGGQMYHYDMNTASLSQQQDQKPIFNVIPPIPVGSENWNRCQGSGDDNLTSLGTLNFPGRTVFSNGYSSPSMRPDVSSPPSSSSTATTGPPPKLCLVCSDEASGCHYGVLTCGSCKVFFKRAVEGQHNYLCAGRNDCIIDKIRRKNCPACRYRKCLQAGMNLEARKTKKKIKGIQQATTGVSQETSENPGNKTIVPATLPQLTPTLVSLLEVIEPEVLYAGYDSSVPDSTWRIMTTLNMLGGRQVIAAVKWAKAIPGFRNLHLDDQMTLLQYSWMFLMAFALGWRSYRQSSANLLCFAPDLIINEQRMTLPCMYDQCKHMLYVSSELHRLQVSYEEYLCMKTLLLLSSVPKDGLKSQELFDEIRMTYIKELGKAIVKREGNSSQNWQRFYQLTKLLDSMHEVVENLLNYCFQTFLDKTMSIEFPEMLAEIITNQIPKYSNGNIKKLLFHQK
Sequence of Oxysterols receptor LXR-alpha (Homo sapiens) (Q13133 whole entry, looked up, the tested form may be a part): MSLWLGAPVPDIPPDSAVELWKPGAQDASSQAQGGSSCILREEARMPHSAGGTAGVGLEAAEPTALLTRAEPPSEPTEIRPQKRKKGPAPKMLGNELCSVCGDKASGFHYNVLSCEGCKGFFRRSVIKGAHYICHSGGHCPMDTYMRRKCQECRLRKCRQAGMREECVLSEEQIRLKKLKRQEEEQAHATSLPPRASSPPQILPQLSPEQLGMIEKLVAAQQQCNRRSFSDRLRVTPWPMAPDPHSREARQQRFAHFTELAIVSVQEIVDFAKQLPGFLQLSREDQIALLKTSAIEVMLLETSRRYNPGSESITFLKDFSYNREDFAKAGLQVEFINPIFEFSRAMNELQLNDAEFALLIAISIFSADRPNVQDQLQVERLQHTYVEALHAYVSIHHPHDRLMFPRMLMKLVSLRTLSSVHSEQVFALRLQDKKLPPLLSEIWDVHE
Sequence of Cellular tumor antigen p53 (Homo sapiens) (P04637 whole entry, looked up): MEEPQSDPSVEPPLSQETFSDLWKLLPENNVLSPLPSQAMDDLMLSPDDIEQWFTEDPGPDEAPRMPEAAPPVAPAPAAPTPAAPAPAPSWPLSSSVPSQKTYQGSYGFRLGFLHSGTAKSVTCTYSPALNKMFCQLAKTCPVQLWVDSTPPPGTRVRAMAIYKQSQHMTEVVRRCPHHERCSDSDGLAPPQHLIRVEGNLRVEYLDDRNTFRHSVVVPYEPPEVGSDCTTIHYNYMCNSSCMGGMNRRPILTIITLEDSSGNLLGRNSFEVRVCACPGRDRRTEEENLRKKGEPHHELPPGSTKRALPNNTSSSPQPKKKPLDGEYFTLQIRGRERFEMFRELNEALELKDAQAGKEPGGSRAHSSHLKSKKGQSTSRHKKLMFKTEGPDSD

`COC(=O)NC(=S)Nc1ccccc1NC(=S)NC(=O)OC`: the outcome in assay [1], in assay [2], in assay [3], in assay [4], in assay [5] and in assay [6] was inactive. Further, the result in [7], in [8], in [9], in [10], in [13] and in assay [14] was inactive. Further, in assay [15], the outcome was inactive. Moreover, the AC50 in assay [11] was 11.6 µM (active); in assay [12] it was 30.8 µM (active).
As for `N#Cc1c(Cl)cccc1Cl`, the call in [2], in assay [3], in assay [4], in assay [16], in [7] and in assay [8] was inactive. The result in assay [9], in assay [10], in assay [12], in assay [13], in assay [14] and in [15] was inactive. Moreover, in assay [11], the AC50 was 13.7 µM (active).
Take `CCOC(=O)C(C)OC(=O)c1cc(Oc2ccc(C(F)(F)F)cc2Cl)ccc1[N+](=O)[O-]` (centres undefined): the molecule was called inactive in assay [2], in assay [3], in assay [4], in assay [17], in assay [7] and in [8]. The molecule was called inactive in assay [9], in [18], in [10], in [12], in [13] and in [14]. For the same molecule, the results for the AC50 in assay [11] and in [15] were 17.2 µM (active) and 13.3 µM (active), respectively.
As to `CC(C)NC(=O)N1CC(=O)N(c2cc(Cl)cc(Cl)c2)C1=O`, the result in assay [1], in assay [19], in [3], in assay [4], in assay [17] and in [16] was inactive. The molecule was classed as inactive in [6], in [7], in [8], in assay [9], in [18] and in [10]. Further, the call in assay [12], in assay [13] and in assay [14] was inactive. Moreover, the AC50 in [11] is 7.39 µM (active); in assay [15] it was 32.8 µM (active).
Regarding `CCCCC(C#N)(Cn1cncn1)c1ccc(Cl)cc1` (centres undefined), the result in assay [2], in [4], in assay [5], in assay [17], in [16] and in [6] was inactive. The molecule was classed as inactive in assay [7], in assay [8], in assay [9], in assay [18], in [11] and in assay [12]. In addition, the result in assay [13], in [14] and in assay [15] was inactive.
